Results as given in PubChem BioAssay (EPA / NIEHS).
Active and inactive are the calls of the source. How the source made its calls: active means hit-call score of the fitted dose curve at least 0.9, where 1 is the maximum; inactive means score below 0.9.

How the values were obtained:
Details in all cases: mRNA level, 48 h; actives raise or lower the signal
[1] = read-out: Peroxisomal acyl-coenzyme A oxidase 1 (ACOX1) gene, ACOX1 (gene 51); assay: LTEA_HepaRG_ACOX1: Life Technologies and Expression Analysis (LTEA) Assay for Peroxisomal acyl-coenzyme A oxidase 1 (ACOX1) gene using HepaRG (AID 2283467)
Outline: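 Differentiated human HepaRG cells were exposed in duplicate for 48 h in serum-free induction medium to eight half-log concentrations up to 100 uM in 0.5% DMSO. ACOX1 mRNA was then quantified by TaqMan qRT-PCR, normalized to ACTB, GAPDH and POLR2A.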

[2] = read-out: Alkaline Phosphatase, Placental (ALPP) gene, ALPP (gene 250); assay: LTEA_HepaRG_ALPP: Life Technologies and Expression Analysis (LTEA) Assay for Alkaline Phosphatase, Placental (ALPP) gene using HepaRG (AID 2283468)
Outline: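 HepaRG cells plated 48 h, then exposed in duplicate for 48 h in serum-free induction medium to 8-point half-log series from 100 uM in 0.5% DMSO. ALPP mRNA by TaqMan qRT-PCR, normalized to ACTB/GAPDH/POLR2A; bidirectional fit versus DMSO.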

[3] = read-out: Bcl-2 (BAD) gene, BAD (gene 572); assay: LTEA_HepaRG_BAD: Life Technologies and Expression Analysis (LTEA) Assay for Bcl-2 (BAD) gene using HepaRG (AID 2283469)
Outline: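 Differentiated human HepaRG cells in serum-free induction medium were exposed in duplicate for 48 h to eight concentrations (top 100 uM, half-log steps, 0.5% DMSO). BAD mRNA was quantified by qRT-PCR normalised to ACTB, GAPDH and POLR2A, with bidirectional fitting versus DMSO.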

[4] = read-out: Bcl-2 (BAX) gene, BAX (gene 581); assay: LTEA_HepaRG_BAX: Life Technologies and Expression Analysis (LTEA) Assay for Bcl-2 (BAX) gene using HepaRG (AID 2283470)
Outline: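 Differentiated HepaRG cells exposed 48 h in serum-free induction medium, eight half-log concentrations from 100 uM, in duplicate, 0.5% DMSO vehicle. BAX mRNA by TaqMan qRT-PCR, normalised to ACTB, GAPDH and POLR2A.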

[5] = read-out: adenosine kinase (ADK) gene, ADK (gene 132); assay: LTEA_HepaRG_ADK: Life Technologies and Expression Analysis (LTEA) Assay for adenosine kinase (ADK) gene using HepaRG (AID 2283471)
Outline: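 Following 48 h exposure of HepaRG cells in 0.5% DMSO (top concentration 100 uM, duplicate wells), ADK mRNA induction or suppression was measured by qRT-PCR, normalised to ACTB/GAPDH/POLR2A, and fitted bidirectionally relative to vehicle.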

[6] = read-out: Alpha-fetoprotein (AFP) gene, AFP (gene 174); assay: LTEA_HepaRG_AFP: Life Technologies and Expression Analysis (LTEA) Assay for Alpha-fetoprotein (AFP) gene using HepaRG (AID 2283472)
Outline: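 Differentiated human HepaRG cells exposed 48 h in serum-free induction medium, 8-point half-log series from 100 uM in 0.5% DMSO, duplicate. AFP mRNA by qRT-PCR, normalized to ACTB, GAPDH, POLR2A; bidirectional fit vs DMSO.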

[7] = read-out: BCL2L11 (gene 10018); assay: LTEA_HepaRG_BCL2L11: Life Technologies and Expression Analysis (LTEA) Assay for Bcl-2 (BCL2L11) gene using HepaRG (AID 2283473)
Outline: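 Differentiated human HepaRG cells were exposed 48 h in serum-free induction medium to eight half-log concentrations up to 100 uM in 0.5% DMSO, in duplicate. BCL2L11 mRNA was quantified by TaqMan qRT-PCR, normalized to ACTB, GAPDH and POLR2A; induction or repression fitted versus DMSO.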

[8] = read-out: Apolipoprotein A-V (APOA5) gene, APOA5 (gene 116519); assay: LTEA_HepaRG_APOA5: Life Technologies and Expression Analysis (LTEA) Assay for Apolipoprotein A-V (APOA5) gene using HepaRG (AID 2283474)
Outline: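 Differentiated HepaRG cells in serum-free induction medium, exposed 48 h in duplicate to eight half-log concentrations topping at 100 uM (0.5% DMSO). APOA5 mRNA by Fluidigm TaqMan qRT-PCR, normalized to ACTB, GAPDH and POLR2A; bidirectional fit versus DMSO.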

[9] = read-out: Apoptosis regulator Bcl-2 (Homo sapiens) (UniProt P10415); assay: LTEA_HepaRG_BCL2: Life Technologies and Expression Analysis (LTEA) Assay for Bcl-2 gene using HepaRG (AID 2283475)
Outline: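 Differentiated human HepaRG cells in serum-free induction medium exposed 48 h, in duplicate, to 8-point half-log series from 100 uM in 0.5% DMSO. BCL2 mRNA by qRT-PCR (TaqMan/Fluidigm), normalized to ACTB, GAPDH, POLR2A; bidirectional fit against DMSO.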

[10] = read-out: Bcl-2 (BID) gene, BID (gene 637); assay: LTEA_HepaRG_BID: Life Technologies and Expression Analysis (LTEA) Assay for Bcl-2 (BID) gene using HepaRG (AID 2283476)
Outline: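 Gene expression by qRT-PCR in HepaRG cells after 48 h exposure, duplicate wells, eight half-log concentrations topping at 100 uM in 0.5% DMSO. Normalized to ACTB, GAPDH, POLR2A; bidirectional fitting relative to DMSO.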

[11] = read-out: Caspase-3 (Homo sapiens) (UniProt P42574); assay: LTEA_HepaRG_CASP3: Life Technologies and Expression Analysis (LTEA) Assay for cysteine-aspartic acid protease (CASP3) using HepaRG (AID 2283477)
Outline: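 Differentiated HepaRG cells, plated 48 h, were treated in duplicate in serum-free induction medium for 48 h with eight half-log concentrations up to 100 uM in 0.5% DMSO. CASP3 mRNA measured by qRT-PCR, normalized to ACTB, GAPDH, POLR2A.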

[12] = read-out: Cytochrome P450 (CYP24A1), CYP24A1 (gene 1591); assay: LTEA_HepaRG_CYP24A1: Life Technologies and Expression Analysis (LTEA) Assay for Cytochrome P450 (CYP24A1) using HepaRG (AID 2283478)
Outline: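 HepaRG cells plated 48 h, then exposed in duplicate in serum-free induction medium for 48 h to 8-point half-log series from 100 uM in 0.5% DMSO. CYP24A1 mRNA by Fluidigm qRT-PCR, normalized to ACTB, GAPDH, POLR2A; bidirectional fit versus DMSO.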

[13] = read-out: Cytochrome P450 (CYP1A2), CYP1A2 (gene 1544); assay: LTEA_HepaRG_CYP1A2: Life Technologies and Expression Analysis (LTEA) Assay for Cytochrome P450 (CYP1A2) using HepaRG (AID 2283479)
Outline: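 Differentiated human HepaRG cells in serum-free induction medium exposed 48 hours in duplicate to 8 half-log concentrations from 100 uM, 0.5% DMSO. CYP1A2 mRNA quantified by qRT-PCR, normalized to ACTB, GAPDH and POLR2A; bidirectional fitting versus DMSO.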

[14] = read-out: cysteine-aspartic acid protease (CASP8), CASP8 (gene 841); assay: LTEA_HepaRG_CASP8: Life Technologies and Expression Analysis (LTEA) Assay for cysteine-aspartic acid protease (CASP8) using HepaRG (AID 2283480)
Outline: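 Differentiated human HepaRG cells, plated 48 h then switched to serum-free induction medium, were exposed in duplicate for 48 h to 8 half-log concentrations up to 100 uM in 0.5% DMSO. CASP8 mRNA was quantified by qRT-PCR, normalized to ACTB/GAPDH/POLR2A.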

[15] = read-out: Cytochrome P450 (CYP2B6), CYP2B6 (gene 1555); assay: LTEA_HepaRG_CYP2B6: Life Technologies and Expression Analysis (LTEA) Assay for Cytochrome P450 (CYP2B6) using HepaRG (AID 2283481)
Outline: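 Differentiated human HepaRG cells in serum-free induction medium, dosed in duplicate for 48 h over 8 half-log concentrations topping at 100 uM (0.5% DMSO). CYP2B6 mRNA measured by TaqMan qRT-PCR, normalized to ACTB, GAPDH, POLR2A; bidirectional fit versus DMSO.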

[16] = read-out: CYP2C8 (gene 1558); assay: LTEA_HepaRG_CYP2C8: Life Technologies and Expression Analysis (LTEA) Assay for CYP2C8 using HepaRG (AID 2283483)
Outline: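 Differentiated human HepaRG cells were exposed for 48 h in serum-free induction medium to eight half-log concentrations up to 100 uM in 0.5% DMSO, in duplicate. CYP2C8 mRNA was measured by TaqMan qRT-PCR, normalized to ACTB, GAPDH and POLR2A, and fitted bidirectionally against DMSO.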

[17] = read-out: CYP2C9 (gene 1559); assay: LTEA_HepaRG_CYP2C9: Life Technologies and Expression Analysis (LTEA) Assay for CYP2C9 using HepaRG (AID 2283484)
Outline: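 Differentiated human HepaRG cells were exposed 48 h in serum-free induction medium to eight half-log concentrations up to 100 uM in 0.5% DMSO. CYP2C9 mRNA was measured by qRT-PCR, normalized to ACTB, GAPDH and POLR2A, and fitted bidirectionally against DMSO.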

[18] = read-out: CYP2E1 (gene 1571); assay: LTEA_HepaRG_CYP2E1: Life Technologies and Expression Analysis (LTEA) Assay for CYP2E1 using HepaRG (AID 2283485)
Outline: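 HepaRG cells, plated 48 h, then exposed 48 h in serum-free induction medium to eight half-log concentrations from 100 uM in 0.5% DMSO, duplicate. CYP2E1 mRNA by qRT-PCR, normalized to ACTB/GAPDH/POLR2A; bidirectional fit versus DMSO.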

[19] = read-out: CYP4A11 (gene 1579); assay: LTEA_HepaRG_CYP4A11: Life Technologies and Expression Analysis (LTEA) Assay for CYP4A11 using HepaRG (AID 2283486)
Outline: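 Differentiated HepaRG cells, 48 h after plating, exposed in duplicate for 48 h to 8 half-log concentrations up to 100 uM in 0.5% DMSO in serum-free induction medium. CYP4A11 mRNA measured by TaqMan qRT-PCR, normalized to ACTB, GAPDH and POLR2A.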

[20] = read-out: Cytochrome P450 2C19 (Homo sapiens) (UniProt P33261); assay: LTEA_HepaRG_CYP2C19: Life Technologies and Expression Analysis (LTEA) Assay for CYP2C19 using HepaRG (AID 2283482)
Outline: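 Differentiated HepaRG cells in serum-free induction medium exposed 48 h in duplicate, 8 concentrations from 100 uM by half-log steps in 0.5% DMSO. CYP2C19 mRNA measured by TaqMan qRT-PCR, normalized to ACTB, GAPDH, POLR2A. Bidirectional fit versus DMSO.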

Measured: AC50

Apoptosis regulator Bcl-2 (Homo sapiens), sequence (P10415 whole entry, looked up): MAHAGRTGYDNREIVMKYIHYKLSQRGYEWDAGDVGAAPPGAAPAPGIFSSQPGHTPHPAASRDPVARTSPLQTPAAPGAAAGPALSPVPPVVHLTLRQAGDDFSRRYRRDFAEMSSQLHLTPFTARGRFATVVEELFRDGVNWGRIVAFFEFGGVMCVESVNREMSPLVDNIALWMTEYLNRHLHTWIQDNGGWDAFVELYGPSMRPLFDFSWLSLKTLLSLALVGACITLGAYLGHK
Cytochrome P450 2C19 (Homo sapiens), sequence (P33261 whole entry, looked up): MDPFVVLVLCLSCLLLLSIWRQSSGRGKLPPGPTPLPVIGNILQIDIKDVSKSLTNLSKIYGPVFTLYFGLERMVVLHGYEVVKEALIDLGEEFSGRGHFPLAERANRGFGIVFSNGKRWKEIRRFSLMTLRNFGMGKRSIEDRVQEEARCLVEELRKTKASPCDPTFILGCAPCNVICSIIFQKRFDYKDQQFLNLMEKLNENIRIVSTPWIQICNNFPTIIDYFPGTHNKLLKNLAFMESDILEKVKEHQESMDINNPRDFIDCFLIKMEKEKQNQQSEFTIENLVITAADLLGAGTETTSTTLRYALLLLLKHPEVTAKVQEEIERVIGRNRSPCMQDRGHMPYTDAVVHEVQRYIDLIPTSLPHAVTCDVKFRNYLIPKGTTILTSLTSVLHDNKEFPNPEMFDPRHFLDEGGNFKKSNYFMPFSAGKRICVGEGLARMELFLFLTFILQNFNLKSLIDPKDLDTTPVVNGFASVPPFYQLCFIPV
Caspase-3 (Homo sapiens), sequence (P42574 whole entry, looked up): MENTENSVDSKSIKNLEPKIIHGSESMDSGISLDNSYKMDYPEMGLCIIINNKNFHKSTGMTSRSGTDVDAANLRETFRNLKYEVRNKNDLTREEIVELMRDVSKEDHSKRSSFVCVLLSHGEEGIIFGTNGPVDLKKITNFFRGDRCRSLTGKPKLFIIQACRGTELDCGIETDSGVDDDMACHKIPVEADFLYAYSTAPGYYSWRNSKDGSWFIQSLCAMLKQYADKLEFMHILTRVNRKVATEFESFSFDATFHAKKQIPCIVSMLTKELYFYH

Cc1cc2c3c(c1)C(c1ccccc1)=N[C@@H](NC(=O)c1ccncc1)C(=O)N3CC2
active: [2] 10.3 µM | [6] 50 µM | [8] 62.5 µM | [13] 23.1 µM | [18] 17.9 µM | [19] 40.4 µM
inactive: [1] | [3] | [4] | [5] | [7] | [9] | [10] | [11] | [12] | [14] | [15] | [16] | [17]

CCC(C)(c1ccc(O)cc1)c1ccc(O)cc1
active: [6] 50 µM | [13] 89.2 µM
inactive: [1] | [2] | [3] | [4] | [5] | [7] | [9] | [10] | [11] | [12] | [14] | [15] | [20] | [16] | [17] | [19]

Cc1ccccc1O
inactive: [1] | [2] | [3] | [4] | [5] | [6] | [7] | [8] | [9] | [10] | [11] | [12] | [13] | [14] | [20] | [16] | [17] | [18] | [19]
active: [15] 24.4 µM

CCC(=O)O[C@H]1CC[C@H]2[C@@H]3CCC4=CC(=O)CC[C@]4(C)[C@H]3CC[C@]12C
inactive: [1] | [2] | [3] | [4] | [5] | [6] | [7] | [8] | [9] | [10] | [11] | [12] | [13] | [14] | [16] | [17]
active: [15] 50 µM | [20] 3.23 µM | [19] 1.16 µM

N#Cc1ccc(N(CC(N)=O)CC(F)(F)F)cc1C(F)(F)F
inactive: [1] | [2] | [3] | [4] | [5] | [6] | [7] | [8] | [9] | [10] | [11] | [12] | [13] | [14] | [16] | [17] | [19]
active: [15] 0.159 µM | [18] 0.537 µM

O=NN(c1ccccc1)c1ccccc1
active: [2] 82.7 µM | [5] 11.8 µM | [7] 50 µM | [8] 76.1 µM | [10] 78.2 µM | [13] 50 µM | [15] 10.6 µM | [17] 0.273 µM | [19] 50 µM
inactive: [1] | [3] | [4] | [6] | [9] | [11] | [12] | [14] | [16]
